# PMC10214531
# Biological target: Guanine nucleotide-binding protein G(I)/G(S)/G(T) subunit beta-1 (UniProt P62873)
# Assay: cross-link between two proteins; cross-linking mass spectrometry
substance,measurement,value
"Guanine nucleotide-binding protein G(I)/G(S)/G(O) subunit gamma-2, P59768",listed as a hit,yes
